Key:
Assay in all cases: DAPPL (digital affinity profiling via proximity ligation, sequencing); 10 mM Tris-HCl pH 7.5, 50 mM NaCl, 1 mM DTT, 4% glycerol, room temperature, 30 min; GST-TFs on glutathione beads, 16-mer random dsDNA library, 0.1% formaldehyde crosslink after washing; high values mean tight binding
Settings in all cases: protein: recombinant; tags: N-terminal GST; dsDNA, one strand shown
FLI1 = target: T1, FLI1 (Homo sapiens, UniProt Q01543 1-452)
T1 sequence: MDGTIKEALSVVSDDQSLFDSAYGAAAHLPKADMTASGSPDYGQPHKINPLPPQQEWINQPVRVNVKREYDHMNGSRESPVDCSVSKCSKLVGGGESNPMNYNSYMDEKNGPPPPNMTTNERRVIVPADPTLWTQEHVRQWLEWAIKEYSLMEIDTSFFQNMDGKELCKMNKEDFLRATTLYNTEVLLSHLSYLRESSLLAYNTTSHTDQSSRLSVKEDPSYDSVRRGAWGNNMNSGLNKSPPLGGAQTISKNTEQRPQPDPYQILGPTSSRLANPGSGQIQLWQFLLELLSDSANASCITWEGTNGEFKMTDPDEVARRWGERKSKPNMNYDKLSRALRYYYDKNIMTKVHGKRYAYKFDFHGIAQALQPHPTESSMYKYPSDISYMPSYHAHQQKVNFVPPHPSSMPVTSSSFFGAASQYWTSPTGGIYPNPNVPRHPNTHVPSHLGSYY
Procedure, shortened: (§1)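 Sequencing on an Illumina NextSeq500 followed washing, crosslinking with 0.1% formaldehyde, proximity ligation (BsaI/T4 ligase, 1 h, 37 °C) and PCR amplification of pools that had been incubated for 30 min at room temperature with 200 nmole of a random double-stranded 16-mer DNA library in Tris/NaCl/DTT/glycerol buffer. Each pool held DNA-barcoded human transcription factors, expressed in yeast as GST fusions and captured on glutathione beads, plus a tag-only sample. Binding signal is a hexamer's read frequency for a factor divided by its frequency in the tag-only sample.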

ELK1 = target: T2, ELK1 (Homo sapiens, UniProt P19419 1-428)
T2 sequence: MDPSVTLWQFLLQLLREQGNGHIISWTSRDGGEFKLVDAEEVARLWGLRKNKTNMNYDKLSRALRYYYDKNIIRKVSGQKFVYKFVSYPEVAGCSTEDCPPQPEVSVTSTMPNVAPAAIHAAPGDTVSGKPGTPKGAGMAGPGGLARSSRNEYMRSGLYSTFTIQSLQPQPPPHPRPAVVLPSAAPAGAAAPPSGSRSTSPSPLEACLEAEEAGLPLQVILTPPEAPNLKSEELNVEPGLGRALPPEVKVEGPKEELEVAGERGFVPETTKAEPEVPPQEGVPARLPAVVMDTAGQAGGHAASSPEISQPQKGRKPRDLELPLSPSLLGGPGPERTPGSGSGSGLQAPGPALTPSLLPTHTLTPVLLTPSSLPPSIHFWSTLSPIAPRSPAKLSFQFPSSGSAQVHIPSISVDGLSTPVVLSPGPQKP
Procedure, shortened: as §1

GABPA = target: T3, GABPA (Homo sapiens, UniProt Q06546 1-454)
T3 sequence: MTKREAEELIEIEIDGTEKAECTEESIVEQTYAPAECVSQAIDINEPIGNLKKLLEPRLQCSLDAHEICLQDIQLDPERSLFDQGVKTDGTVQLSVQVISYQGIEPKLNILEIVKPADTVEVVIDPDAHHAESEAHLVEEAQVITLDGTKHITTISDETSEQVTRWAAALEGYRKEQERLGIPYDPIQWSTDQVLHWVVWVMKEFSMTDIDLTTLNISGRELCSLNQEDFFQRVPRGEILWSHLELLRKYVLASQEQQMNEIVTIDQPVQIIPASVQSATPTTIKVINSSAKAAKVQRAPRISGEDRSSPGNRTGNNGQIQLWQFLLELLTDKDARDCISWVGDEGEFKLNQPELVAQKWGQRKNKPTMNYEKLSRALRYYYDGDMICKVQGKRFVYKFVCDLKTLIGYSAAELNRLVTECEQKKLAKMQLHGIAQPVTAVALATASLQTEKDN
Procedure, shortened: as §1

ERG = target: T4, ERG (Homo sapiens, UniProt P11308 1-479)
T4 sequence: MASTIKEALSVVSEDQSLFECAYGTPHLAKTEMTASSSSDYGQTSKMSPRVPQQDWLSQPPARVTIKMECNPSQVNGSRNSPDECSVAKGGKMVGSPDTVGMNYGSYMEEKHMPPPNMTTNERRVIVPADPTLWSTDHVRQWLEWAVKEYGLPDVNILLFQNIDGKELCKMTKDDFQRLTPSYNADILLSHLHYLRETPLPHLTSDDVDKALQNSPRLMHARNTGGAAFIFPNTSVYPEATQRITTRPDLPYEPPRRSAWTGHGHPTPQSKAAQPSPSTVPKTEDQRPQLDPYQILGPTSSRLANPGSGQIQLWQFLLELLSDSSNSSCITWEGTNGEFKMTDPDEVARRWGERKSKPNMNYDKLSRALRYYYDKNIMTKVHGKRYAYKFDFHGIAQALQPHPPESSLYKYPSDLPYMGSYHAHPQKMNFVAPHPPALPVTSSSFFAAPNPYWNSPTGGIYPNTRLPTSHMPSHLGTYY
Procedure, shortened: as §1

ELF1 = ELF1 (Homo sapiens, UniProt P32519 1-619)
Sequence of ELF1 (P32519 whole entry): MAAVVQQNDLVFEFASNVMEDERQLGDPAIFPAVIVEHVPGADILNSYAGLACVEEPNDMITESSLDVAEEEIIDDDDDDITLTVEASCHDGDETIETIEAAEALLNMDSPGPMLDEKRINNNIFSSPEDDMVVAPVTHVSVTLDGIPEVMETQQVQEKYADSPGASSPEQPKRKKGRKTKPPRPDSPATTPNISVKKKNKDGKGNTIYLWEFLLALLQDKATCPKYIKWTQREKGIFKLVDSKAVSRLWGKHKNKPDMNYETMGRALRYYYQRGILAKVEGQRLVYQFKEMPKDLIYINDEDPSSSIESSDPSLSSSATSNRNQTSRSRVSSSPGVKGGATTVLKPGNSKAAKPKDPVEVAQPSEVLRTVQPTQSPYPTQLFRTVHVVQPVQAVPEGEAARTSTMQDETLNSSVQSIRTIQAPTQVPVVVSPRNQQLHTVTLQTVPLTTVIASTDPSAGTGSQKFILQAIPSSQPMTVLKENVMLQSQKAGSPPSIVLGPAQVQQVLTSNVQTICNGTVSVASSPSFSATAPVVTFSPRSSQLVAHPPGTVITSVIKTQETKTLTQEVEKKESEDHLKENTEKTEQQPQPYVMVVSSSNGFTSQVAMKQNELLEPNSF
Procedure, shortened: as §1

EHF = target: T5, EHF (Homo sapiens, UniProt Q9NZC4 1-300)
T5 sequence: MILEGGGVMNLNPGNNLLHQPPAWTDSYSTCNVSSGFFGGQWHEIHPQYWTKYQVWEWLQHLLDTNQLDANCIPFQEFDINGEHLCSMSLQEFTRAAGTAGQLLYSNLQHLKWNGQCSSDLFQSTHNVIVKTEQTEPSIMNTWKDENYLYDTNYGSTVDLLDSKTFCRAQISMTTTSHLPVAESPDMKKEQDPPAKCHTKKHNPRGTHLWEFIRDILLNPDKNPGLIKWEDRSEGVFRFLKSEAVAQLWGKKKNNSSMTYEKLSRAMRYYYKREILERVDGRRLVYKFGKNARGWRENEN
Procedure, shortened: as §1

SPI1 = SPI1 (Homo sapiens, UniProt P17947 1-270)
Procedure, shortened: as §1

SPIB = SPIB (Homo sapiens, UniProt Q01892 1-262)
Sequence of SPIB (Q01892 whole entry): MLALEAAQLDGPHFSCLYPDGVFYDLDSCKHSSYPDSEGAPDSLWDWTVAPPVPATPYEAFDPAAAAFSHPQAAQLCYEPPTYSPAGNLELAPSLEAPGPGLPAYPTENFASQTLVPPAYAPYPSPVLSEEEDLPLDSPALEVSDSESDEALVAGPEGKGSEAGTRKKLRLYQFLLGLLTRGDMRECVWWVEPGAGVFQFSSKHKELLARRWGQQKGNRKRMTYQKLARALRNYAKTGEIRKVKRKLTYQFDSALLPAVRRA
Procedure, shortened: as §1

ELK3 = target: T6, ELK3 (Homo sapiens, UniProt P41970 1-407)
T6 sequence: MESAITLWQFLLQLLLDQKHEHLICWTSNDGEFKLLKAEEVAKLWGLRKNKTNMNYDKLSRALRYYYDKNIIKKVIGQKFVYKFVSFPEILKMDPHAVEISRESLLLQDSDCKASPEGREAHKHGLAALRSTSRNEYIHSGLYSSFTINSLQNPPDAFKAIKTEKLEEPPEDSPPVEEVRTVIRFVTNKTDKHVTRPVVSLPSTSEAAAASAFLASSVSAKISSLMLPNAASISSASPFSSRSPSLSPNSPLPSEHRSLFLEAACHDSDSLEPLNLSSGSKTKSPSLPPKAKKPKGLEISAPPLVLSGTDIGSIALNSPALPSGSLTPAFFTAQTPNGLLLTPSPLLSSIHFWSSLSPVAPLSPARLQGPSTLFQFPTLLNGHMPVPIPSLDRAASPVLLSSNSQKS
Procedure, shortened: as §1

With AAGTGG the binding signal (FLI1) was 1.09 fold enrichment (6-mer frequency, TF over GST control), the binding signal (ELK1) was 1.19 fold enrichment (6-mer frequency, TF over GST control) and the binding signal (GABPA) was 1.22 fold enrichment (6-mer frequency, TF over GST control). For the same sequence, the binding signal (ERG) was 1.16 fold enrichment (6-mer frequency, TF over GST control), the binding signal (ELF1) was 1.17 fold enrichment (6-mer frequency, TF over GST control) and the binding signal (EHF) was 1.24 fold enrichment (6-mer frequency, TF over GST control). For the same sequence, the binding signal (SPI1) was 1.5 fold enrichment (6-mer frequency, TF over GST control), the binding signal (SPIB) was 1.26 fold enrichment (6-mer frequency, TF over GST control) and the binding signal (ELK3) was 1.33 fold enrichment (6-mer frequency, TF over GST control).
For CTCGTA, the binding signal (FLI1) was 1.31 fold enrichment (6-mer frequency, TF over GST control), the binding signal (ELK1) was 1.37 fold enrichment (6-mer frequency, TF over GST control) and the binding signal (GABPA) was 1.3 fold enrichment (6-mer frequency, TF over GST control). For the same sequence, the binding signal (ERG) was 1.22 fold enrichment (6-mer frequency, TF over GST control), the binding signal (ELF1) was 1.32 fold enrichment (6-mer frequency, TF over GST control) and the binding signal (EHF) was 1.31 fold enrichment (6-mer frequency, TF over GST control). The binding signal (SPI1) was 1.39 fold enrichment (6-mer frequency, TF over GST control), the binding signal (SPIB) was 1.38 fold enrichment (6-mer frequency, TF over GST control) and the binding signal (ELK3) was 1.36 fold enrichment (6-mer frequency, TF over GST control).
With CTAAAA the binding signal (FLI1) was 1.13 fold enrichment (6-mer frequency, TF over GST control), the binding signal (ELK1) was 1.12 fold enrichment (6-mer frequency, TF over GST control) and the binding signal (GABPA) was 1.18 fold enrichment (6-mer frequency, TF over GST control). For the same sequence, the binding signal (ERG) was 1.2 fold enrichment (6-mer frequency, TF over GST control), the binding signal (ELF1) was 1.13 fold enrichment (6-mer frequency, TF over GST control) and the binding signal (EHF) was 1.1 fold enrichment (6-mer frequency, TF over GST control). For the same sequence, the binding signal (SPI1) was 1.26 fold enrichment (6-mer frequency, TF over GST control), the binding signal (SPIB) was 1.1 fold enrichment (6-mer frequency, TF over GST control) and the binding signal (ELK3) was 1.13 fold enrichment (6-mer frequency, TF over GST control).
In the case of TTTTTT, the binding signal (FLI1) is reported as 1.12 fold enrichment (6-mer frequency, TF over GST control), the binding signal (ELK1) is reported as 1.05 fold enrichment (6-mer frequency, TF over GST control) and the binding signal (GABPA) is reported as 1.25 fold enrichment (6-mer frequency, TF over GST control). For the same sequence, the binding signal (ERG) was 1.12 fold enrichment (6-mer frequency, TF over GST control), the binding signal (ELF1) was 1.25 fold enrichment (6-mer frequency, TF over GST control) and the binding signal (EHF) was 1.2 fold enrichment (6-mer frequency, TF over GST control). The binding signal (SPI1) was 1.36 fold enrichment (6-mer frequency, TF over GST control), the binding signal (SPIB) was 1.22 fold enrichment (6-mer frequency, TF over GST control) and the binding signal (ELK3) was 1.34 fold enrichment (6-mer frequency, TF over GST control).
CCACCC was tested, and the binding signal (FLI1) was 1.17 fold enrichment (6-mer frequency, TF over GST control), the binding signal (ELK1) was 1.28 fold enrichment (6-mer frequency, TF over GST control) and the binding signal (GABPA) was 1.28 fold enrichment (6-mer frequency, TF over GST control). The binding signal (ERG) was 1.21 fold enrichment (6-mer frequency, TF over GST control), the binding signal (ELF1) was 1.23 fold enrichment (6-mer frequency, TF over GST control) and the binding signal (EHF) was 1.31 fold enrichment (6-mer frequency, TF over GST control). For the same sequence, the binding signal (SPI1) was 1.22 fold enrichment (6-mer frequency, TF over GST control), the binding signal (SPIB) was 1.31 fold enrichment (6-mer frequency, TF over GST control) and the binding signal (ELK3) was 1.23 fold enrichment (6-mer frequency, TF over GST control).
For TCTGTC, the binding signal (FLI1) was 1.16 fold enrichment (6-mer frequency, TF over GST control), the binding signal (ELK1) was 1.13 fold enrichment (6-mer frequency, TF over GST control) and the binding signal (GABPA) was 1.16 fold enrichment (6-mer frequency, TF over GST control). The binding signal (ERG) was 1.17 fold enrichment (6-mer frequency, TF over GST control), the binding signal (ELF1) was 1.12 fold enrichment (6-mer frequency, TF over GST control) and the binding signal (EHF) was 1.14 fold enrichment (6-mer frequency, TF over GST control). The binding signal (SPI1) was 1.1 fold enrichment (6-mer frequency, TF over GST control), the binding signal (SPIB) was 1.05 fold enrichment (6-mer frequency, TF over GST control) and the binding signal (ELK3) was 1.17 fold enrichment (6-mer frequency, TF over GST control).
In the case of CCGTAT, the binding signal (FLI1) is reported as 1.22 fold enrichment (6-mer frequency, TF over GST control), the binding signal (ELK1) is reported as 1.36 fold enrichment (6-mer frequency, TF over GST control) and the binding signal (GABPA) is reported as 1.31 fold enrichment (6-mer frequency, TF over GST control). The binding signal (ERG) was 1.2 fold enrichment (6-mer frequency, TF over GST control), the binding signal (ELF1) was 1.26 fold enrichment (6-mer frequency, TF over GST control) and the binding signal (EHF) was 1.14 fold enrichment (6-mer frequency, TF over GST control). The binding signal (SPI1) was 1.26 fold enrichment (6-mer frequency, TF over GST control), the binding signal (SPIB) was 1.31 fold enrichment (6-mer frequency, TF over GST control) and the binding signal (ELK3) was 1.32 fold enrichment (6-mer frequency, TF over GST control).

From publication PMC7862700, “An all-to-all approach to the identification of sequence-specific readers for epigenetic DNA modifications on cytosine”
